The source of these data is PubChem BioAssay (NCATS).

The source made the active and inactive calls. A call without a number means that no potency is given here. Calls follow the shape of the dose curve; as a rule, active = well fitted inhibition curve with a large enough effect; inconclusive = small, poorly fitted or top-dose-only effect; inactive = flat fitted curve, though single readings scatter.

Chain of ATP-dependent DNA helicase Q1 (Homo sapiens) (P46063 whole entry, looked up): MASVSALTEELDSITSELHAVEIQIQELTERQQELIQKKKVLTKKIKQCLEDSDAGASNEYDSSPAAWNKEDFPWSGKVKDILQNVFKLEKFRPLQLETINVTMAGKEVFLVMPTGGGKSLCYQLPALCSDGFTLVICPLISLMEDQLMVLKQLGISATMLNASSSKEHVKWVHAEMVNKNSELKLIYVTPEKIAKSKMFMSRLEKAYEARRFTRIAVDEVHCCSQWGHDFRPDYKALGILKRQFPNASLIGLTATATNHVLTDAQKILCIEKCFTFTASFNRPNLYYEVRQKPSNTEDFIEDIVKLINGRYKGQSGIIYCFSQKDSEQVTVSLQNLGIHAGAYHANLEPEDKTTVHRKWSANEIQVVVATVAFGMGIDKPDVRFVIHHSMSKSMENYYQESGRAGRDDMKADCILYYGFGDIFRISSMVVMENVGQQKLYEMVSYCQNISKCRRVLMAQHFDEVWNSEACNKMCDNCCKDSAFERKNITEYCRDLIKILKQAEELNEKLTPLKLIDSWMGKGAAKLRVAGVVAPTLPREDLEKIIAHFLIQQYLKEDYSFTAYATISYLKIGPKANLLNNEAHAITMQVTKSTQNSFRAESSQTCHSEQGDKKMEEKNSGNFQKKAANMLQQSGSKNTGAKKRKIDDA

This test concerns the target ATP-dependent DNA helicase Q1 (Homo sapiens) (UniProt P46063). Briefly: qHTS Validation Assay for Inhibitors of RecQ-Like Dna Helicase 1 (RECQ1) (AID 2353). As to conditions: recombinant RECQ1 helicase DNA unwinding assay; series mostly up to 25.6 µM. The text has this:
Survival of cells and the faithful propagation of the genome depend on elaborate mechanisms of detecting and repairing DNA damage. Treatment of advanced cancer relies on radiation therapy or chemotherapy, which kill cancer cells by causing extensive DNA damage. It is often found, that cancer cells develop resistance to therapy through enhanced activity of DNA repair functions; this has led to an increased interest in developing drugs that interfere with DNA repair, which could sensitize cancer cells to conventional therapy.
This validation qHTS assay pertains to human RECQ1, which is important in resolving abnormal DNA structures formed during replication or homologous recombination. Shutting down the expression of RECQ1 leads to chromosomal instability and higher radiation sensitivity in cultured cells.
The validation assay was a fluorescence quenching based kinetic qHTS for RECQ1 Helicase DNA unwinding. The activity was measured as ATP-dependent separation of a 20-bp DNA duplex extended by 30-nt single-stranded tails (forked duplex). The forked DNA substrate was tagged with rhodamine fluorophore (carboxytetramethyl rhodamine, TAMRA) and BHQ-2 (Black Hole Quencher 2) dark quencher. Strand separation results in an increase in the fluorescence of TAMRA (excitation 525 nm, emission 598 nm). This substrate construct operates in a red-shifted region where very few compound library members have been noted to fluoresce (PubChem AIDs 593 and 594). An additional feature of the assay is the inclusion of 2.5 ug/ml poly (dIdC), to reduce interference by compounds such as DNA intercalators, a major source of false inhibitors.
Opher Gileadi, Structural Genomics Consortium, University of Oxford
Screening Center PI: Austin, C.P.
Screening Center: NIH Chemical Genomics Center [NCGC]
Three uL of reaction buffer (25 mM Tris-HCl (pH 8.0), 5 mM NaCl, 2 mM MgCl2, 1mM DTT, 0.01% Tween- 20, and 2.5 ug/ml poly(dI-dC), including enzyme (50 nM RECQ1T1), were dispensed into a 1536-well Greiner black assay plate via solenoid-valve based nanoliter dispensers. Compounds (23 nl each in columns 5-48) and control (23 nl each in column 2 as dose-response) were transferred via a Kalypsys pintool equipped with a 1536-pin array. The plates were incubated for 15 min at room temperature, and then 1 ul of substrates (200 nM DNA and 2 mM ATP, final concentrations) was added to start the reaction. The plate was transferred into a ViewLux high-throughput CCD imager where the reaction progress was measured in a discontinuous kinetic mode (two reads spaced 2 hours apart, with intermediate room temperature incubation of the covered assay plate) by using standard red-fluorescence optics (excitation filter 525 nm, emission filter 598 nm). Enzyme-free and vehicle (DMSO) controls were included for signal normalization.
For `Cc1scc2c1N(C(=O)CN1CCN(C)CC1)c1ccccc1NC2=O`, the Potency entry is “inactive”.

On to `Cc1nc2ccccn2c(=O)c1CCN1CCC(C(=O)c2ccc(F)cc2)CC1`, for which the Potency entry was “inactive”.

In the case of `CCCC(C(=O)OCCN(CC)CC)(c1ccccc1)c1ccccc1`, the Potency result was “inactive”.

Take `CNC1(C)C2CCC(C2)C1(C)C` (stereo not given): the Potency entry is “inactive”.

In the case of `CCNC(=O)N1CCN(CCCC(c2ccc(F)cc2)c2ccc(F)cc2)CC1`, the Potency entry was “inactive”.

Take `OCCN1CCN(CC/C=C2/c3ccccc3Sc3ccc(C(F)(F)F)cc32)CC1`: the Potency entry was “inactive”.

On to `C[C@]12C=CC(=O)C=C1CC[C@H]1[C@@H]3C[C@@H](O)[C@](O)(C(=O)CO)[C@@]3(C)C[C@H](O)[C@@]12F`, for which the Potency result was “inactive”.

In the case of `CC(C)(C)NCC(O)c1cc(O)cc(O)c1` (stereo not given), the Potency entry was “inactive”.

Regarding `COc1cc(Cc2cnc(N)nc2N)cc(OC)c1OC`, the Potency result was “inactive”.

In the case of `Cc1ccc(S(=O)(=O)NC(=O)NN2CCCCCC2)cc1`, the Potency entry was “inactive”.

Consider `CCOC(=O)c1cnc2c(cnn2CC)c1NN=C(C)C`, for which the Potency entry is “inactive”.

Consider `C#CCN(C)CCCOc1ccc(Cl)cc1Cl`, for which the Potency result is “inactive”.

On to `COCCCC/C(=N\OCCN)c1ccc(C(F)(F)F)cc1`, for which the Potency entry is “inactive”.

Turning to `CCCN(CCC)C(=O)C(CCC(=O)O)NC(=O)c1ccccc1` (stereo not given), the Potency entry is “inactive”.

Take `COc1ccc(CN(CCN(C)C)c2ccccn2)cc1`: the Potency entry was “inactive”.

As for `CN(C)CCOC(=O)COc1ccc(Cl)cc1`, the Potency result was “inactive”.

With `CN1CCN(C2=Nc3ccccc3Oc3ccc(Cl)cc32)CC1`, the Potency result was “inactive”.

`COC(=O)[C@@H](N)Cc1ccc(O)c(O)c1`: the Potency result is “inactive”.

Turning to `NC(N)=N/N=C/c1c(Cl)cccc1Cl`, the Potency entry is “inactive”.

With `CCOC(=O)C1=C(C)NC(C)=C(C(=O)OC)C1c1cccc(Cl)c1Cl` (stereo not given), the Potency entry is “inactive”.

As to `CC1=NS(=O)(=O)c2cc(Cl)ccc2N1`, the Potency result is “inactive”.

Take `Brc1c(NC2=NCCN2)ccc2nccnc12`: the Potency result was “inactive”.

With `c1ccc2c(c1)CCCC2C1=NCCN1` (stereo not given), the Potency entry was “inactive”.

Take `N[C@@H](COP(=O)(O)O)C(=O)O`: the Potency result is “inactive”.

Consider `COC(=O)[C@H]1[C@H]2C[C@@H]3c4[nH]c5cc(OC)ccc5c4CCN3C[C@H]2C[C@@H](OC(=O)c2cc(OC)c(OC)c(OC)c2)[C@@H]1OC`, for which the Potency result was “inactive”.

With `COC(=O)C1=C(C)NC(C)=C(C(=O)OCCN(C)Cc2ccccc2)C1c1cccc([N+](=O)[O-])c1` (stereo not given), the Potency result was “inactive”.

For `NCCCNCCSP(=O)(O)O`, the Potency result was “inactive”.

Regarding `NC(N)=NC(=O)Cc1c(Cl)cccc1Cl`, the Potency result is “inactive”.

For `C[N+](C)(C)CCOC(=O)CCC(=O)OCC[N+](C)(C)C`, the Potency entry is “inactive”.

For `CN(C)C/C=C(/c1ccc(Br)cc1)c1cccnc1`, the Potency result is “inactive”.

As for `O=C1CC2(CCCC2)CC(=O)N1CCCCN1CCN(c2ncccn2)CC1`, the Potency entry was “inactive”.

Take `CC(=O)OC(C)C[N+](C)(C)C` (stereo not given): the Potency result was “inactive”.

With `CC(=O)Oc1cc(C(C)C)c(OCCN(C)C)cc1C`, the Potency result was “inactive”.

Consider `C[C@]12CCC(=O)C=C1CC[C@@H]1[C@@H]2CC[C@@]2(C)[C@H]1CC[C@]2(O)C(=O)CO`, for which the Potency entry was “inactive”.

For the compound `Cc1ccc(Cl)c(Nc2ccccc2C(=O)O)c1Cl`, the Potency entry was “inactive”.

Regarding `CN(C)CC[C@@H](c1ccc(Br)cc1)c1ccccn1`, the Potency result is “inactive”.

As to `CC(C)COCC(CN(Cc1ccccc1)c1ccccc1)N1CCCC1` (stereo not given), the Potency entry was “inactive”.

Take `CC(C(=O)O)c1ccc(CC2CCCC2=O)cc1` (stereo not given): the Potency entry is “inactive”.

As to `CN(C)CCCN1c2ccccc2Sc2ccccc21`, the Potency entry is “inactive”.

In the case of `Cc1nnc(SCC2=C(C(=O)O)N3C(=O)[C@@H](NC(=O)Cn4cnnn4)[C@H]3SC2)s1`, the Potency entry is “inactive”.
